Data reported in PubChem BioAssay (NCATS).
Records with an inconclusive call do not appear. A number with no mark means an inactive call. Active and inactive are the calls of the source. Calls come from the whole dose curve; as a rule, active = well fitted inhibition curve with a large enough effect; inconclusive = small, poorly fitted or top-dose-only effect; inactive = flat fitted curve, though single readings scatter.

Assay: qHTS for Inhibitors of Plasmodium falciparum (HB3) proliferation (AID 504318); note: nearly all actives have a fitted effect of over 60% in size;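 for activity change, negative = inhibition: 0% = DMSO vehicle and -100% = artemisinin control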
Conditions: P. falciparum HB3 in erythrocytes, SYBR Green DNA, 72 h; series mostly up to 7.21 µM; activity change, negative = inhibition: at the top concentration
Source text: Plasmodium falciparum is a virulent malarial parasite that kills 1-2 million people worldwide each year. Malaria not only inflicts tremendous suffering and morbidity on the human population, but has dramatically influenced the course of civilization with profound sociological and economic implications (Shah, S. 2010). Transmitted by mosquitoes, the sporozoite form of the parasite enters the blood stream to infect hepatocytes, where they become merozoites that infect red blood cells (erythrocytes). Within erythrocytes, merozoites begin a […] cycle of growth and division, after which the parasite is released to infect new red blood cells. Gametocytes, which form within erythrocytes as well, circulate in the bloodstream and are ingested by the mosquito, thereby completing the life cycle (see CDC website). To profile malarial lines for differential chemical responses and to identify inhibitors of malarial growth, an assay that measures P. falciparum growth and replication within erythrocytes was employed. This assay uses a DNA binding fluorescent dye (SYBR Green) to detect parasite DNA following cell lysis. Because mature erythrocytes lack DNA, only Plasmodium-derived DNA is detected. The P. falciparum line cp250, derived from a malarial isolate from Cambodia, (Mu, J., et al. 2010) was added to the panel of lines, Dd2, HB3, 7G8 and GB4 in this study. Laboratory of Assay Development and Screening Technology [ADST] and NIH Chemical Genomics Center [NCGC] Boston University, Chemistry Department, Center for Chemical Methodology and Library Development [CMLD-BU] NIH National Institute of Allergy and Infectious Diseases [NIAID]
ADST Assay Protocol Summary: The 1536-well SYBR Green viability assay was based on the method of Bennett et al (2004) and described previously in 1536-well format (Yuan J., et al. 2009). For screening 3 ul culture medium was dispensed into 1536 well black clear bottom plates (Aurora Biotechnologies) using a Multidrop Combi (Thermo Fisher Scientific Inc.), 23 nL compounds in DMSO were added by a pin transfer (Cleveland, P.H. and Koutz, P.J, 2005) using a pin tool-based delivery system (Kalypsys), and 5 ul of erythrocytes infected with P. falciparum one of five lines (cp250, Dd2, HB3, 7G8 or GB4, 0.3% parasitemia, 2.5% hematocrit final concentration) were added. The plates were incubated at 37C in a humidified incubator in 5% CO2 for 72 h, and 2 ul lysis buffer (20 mM Tris HCl, 10 mM EDTA, 0.16% saponin, 1.6% triton X, 10X SYBR Green I (supplied as 10,000X final concentration by Invitrogen) was added to each well. The plates were mixed for 25 sec with gentle shaking and incubated overnight at room temperature in the dark. The following morning, fluorescence intensity at 485(14) nm excitation and 535(25) nm emission wavelengths was measured on an EnVision (Perkin Elmer) plate reader. Plate reads were normalized relative to the control inhibitor (0.29 uM artemisinin) and vehicle (DMSO) wells present on each plate and then corrected by an algorithm using vehicle-only control plates at the beginning and end of the compound plate stack. References Shah, S. (2010). The Fever: how malaria has ruled humankind for 500,000 years. New York, Sarah Crichton Books. CDC web site, http://www.cdc.gov/malaria/about/biology/index.html Mu, J., Myers, R.A., Jiang, H., Liu, S., Ricklefs, S., Waisberg, M., Chotivanich, K., Wilairatana, P., Krudsood, S., White, N.J., et Plasmodium falciparum genome-wide scans for positive selection, recombination hot spots and resistance to antimalarial drugs Nature Genetics 2010, 42, pp 268-271 Bennett TN, Paguio, M., Gligorijevic, B., Seudieu, C., Kosar, A. D., Davidson, E., and Roepe, P. D. Novel, rapid, and inexpensive cell-based quantification of antimalarial drug efficacy Antimicrobial Agents Chemother. 2004, 48(5): pp 1807-10 Yuan J, Johnson RL, Huang RL, Wichterman J, Jiang HY, Hayton K, Fidock DA, Wellems TE, Inglese J, Austin CP, Su XZ. […]
Potency is the fitted concentration of half-maximal effect.

| Structure (SMILES) | activity change, negative = inhibition | Potency |
| --- | --- | --- |
| CCCCc1nc2c(c3c1C[C@H](C)OC3)CN(C(=O)COC)CC2 | -0.543% |  |
| COC/C=C/C1=CC2=CC(=O)C(C)(OC(=O)c3cnc4ccccc4n3)C(=O)C2=CN1CCc1c[nH]c2ccccc12 (stereo not given) | -6.82% |  |
| CC(C)CN1C=C2C(=O)C(C)(OC(=O)C3CCCC3)C(=O)C=C2C=C1c1ccsc1 (stereo not given) | 2.89% |  |
| CCN1C(=O)N[C@@H](c2ccco2)C(C(C)=O)=C1C | -0.405% |  |
| COC(=O)C1=C(C)N(Cc2ccccc2)C(=S)NC1c1cccc(F)c1 (stereo not given) | -10.3% |  |
| COC(=O)N[C@@H](c1cccc(C)c1)[C@]1(C(C)=O)CCCC1=O | 7.66% |  |
| COC/C=C/C1=CC2=CC(=O)C(C)(OC(=O)c3cnc4ccccc4n3)C(=O)C2=CN1c1cccc(C#N)c1 (stereo not given) | -3.99% |  |
| CC(=O)[C@@H]1[C@@H](C)N(Cc2ccccc2)C(=O)N[C@H]1c1cccc(C(F)(F)F)c1 |  | inactive |
| COC(=O)C1=C(C)N(CC2CC2)C(=O)N[C@H]1c1ccccc1 | 2.43% |  |
| COCCN1C(=O)N[C@@H](c2cccc(F)c2)C(C(C)=O)=C1C | -1.01% |  |
| CC#CCN1c2ccccc2[C@]23C[C@@H](C(=O)OC)N(C(=O)COCc4ccccc4)C2=NC(C(=O)OC)=C(C(=O)OC)[C@H]13 | -2.27% |  |
| CCCC[C@]12Cc3c(ccc4ccccc34)[C@H](O1)C1=C(O2)C(=O)c2ccccc2C1=O |  | 1.51 µM (active) |
| CCCCC1=CC2=CC(=O)C(C)(OC(=O)CC)C(=O)C2=CN1Cc1ccc(OC)cc1 (stereo not given) | -5.47% |  |
| CCOC(=O)CN1C(=O)N[C@@H](c2ccco2)C(C(C)=O)=C1C | -3.47% |  |
| CCCCC1=CC2=CC(=O)C(C)(OC(=O)CC)C(=O)C2=CN1C(CO)CO (stereo not given) | 1.91% |  |
| COC(=O)C1=C(C(=O)OC)[C@@H]2Nc3ccccc3[C@@]23C[C@@H](C(=O)OC)N(C(=O)NC2CCCC2)C3=N1 | -3.07% |  |
| CC#CCN1c2ccccc2[C@]23C[C@@H](C(=O)OC)N(S(=O)(=O)c4cccs4)C2=NC(C(=O)OC)=C(C(=O)OC)[C@H]13 | -3.53% |  |
| CCN(CC)CCCN1C=C2C(=O)C(C)(OC(=O)CCC(=O)OC)C(=O)C=C2C=C1C1CC1 (stereo not given) | -0.686% |  |
| CCN1C(=O)N[C@H](c2ccccc2)C(C(C)=O)=C1C | 7.04% |  |
| COCCN1C(=O)N[C@@H](c2ccco2)C(C(=O)OC)=C1C | -2.01% |  |

| Structure (SMILES) | activity change, negative = inhibition | Potency |
| --- | --- | --- |
| CCN1C(=O)N[C@@H](CCc2ccccc2)C(C(C)=O)=C1C | 0.86% |  |
| COC(=O)C1=C(C(=O)OC)[C@@H]2Nc3ccccc3[C@@]23C[C@@H](C(=O)OC)N(C(C)=O)C3=N1 | 5.97% |  |
| COC/C=C/C1=CC2=CC(=O)C(C)(OC(=O)c3cnc4ccccc4n3)C(=O)C2=CN1c1ccc(CO)cc1 (stereo not given) | 2.27% |  |
| COC[C@@H](O)[C@@H](OC)[C@H](OC)[C@H](Cc1c(OC)cc(OC)cc1OC)OC | 7.26% |  |
| CCCCc1nc2c(c3c1C[C@H](C)OC3)CN(S(=O)(=O)c1ccc(C#N)cc1)CC2 | -14.2% |  |
| COC(=O)C1=C(C(=O)OC)[C@@H]2N(C)c3ccccc3[C@@]23C[C@@H](C(=O)OC)N=C3N1 | 0.502% |  |
| COC/C=C/C1=CC2=CC(=O)C(C)(OC(=O)c3cnc4ccccc4n3)C(=O)C2=CN1CCN1CCOCC1 (stereo not given) | 1.82% |  |
| CCN1C(=O)N[C@@H](CCc2ccccc2)[C@H](C(=O)OC)[C@H]1C | -0.679% |  |
| C=CCOC(=O)N[C@@H](c1ccc(Br)cc1)C(C(C)=O)C(C)=O | 8.37% |  |
| COC/C=C/C1=CC2=CC(=O)C(C)(OC(=O)c3cnc4ccccc4n3)C(=O)C2=CN1CCCOC(C)C (stereo not given) | -0.155% |  |
| C=CCN1c2ccccc2[C@]23C[C@@H](C(=O)OC)N(C(=O)CC(C)C)C2=NC(C(=O)OC)=C(C(=O)OC)[C@H]13 |  | inactive |
| COc1ccc(C2=CC3=C(Br)C(=O)C(C)(OC(=O)c4ccco4)C(=O)C3=CO2)cc1 (stereo not given) | 3.73% |  |
| CCCCc1nc2c(c3c1C[C@H](C)OC3)CN(C(=O)C1CC1)CC2 | -1.95% |  |
| CCOC(=O)CN1C(=O)N[C@@H](c2cccc(F)c2)C(C(C)=O)=C1C | -1.66% |  |
| C=C(C(C)=O)C(O)C=Cc1ccco1 (stereo not given) | -3.26% |  |
| CCO[C@H](c1cc(OC)cc([N+](=O)[O-])c1OC)[C@H](C)C=CCC(=O)OC | -7.02% |  |
| CCOC(=O)NN=C1C[C@@H](O)[C@@H](O)[C@@H]2[C@H]3C(=O)N([C@@H](C)c4ccccc4)C(=O)[C@@H]3CC[C@@H]12 | -0.772% |  |
| COc1ccc(-c2nc3c(c4c2C[C@H](c2ccccc2)OC4)CN(C(=O)NCCc2c[nH]c4ccccc24)CC3)c(C)c1 | 5.12% |  |
| COC(=O)C1=C(C(=O)OC)[C@@H]2N(C)c3ccc(OC)cc3[C@@]23C[C@@H](C(=O)OC)N(C(=O)c2ccc(Br)cc2)C3=N1 | -1.74% |  |
| C[C@H]1Cc2c(-c3ccccc3)nc3c(c2CO1)CN(S(=O)(=O)c1ccc(C#N)cc1)CC3 | -8.24% |  |
